# Measured values as given in PubChem BioAssay (Tox21).
# Unmarked numbers belong to inactive results. Records with an inconclusive call do not appear. Entries that show only a call come without a potency. Active and inactive are the calls of the source. Unless noted, calls come from the whole dose curve; as a rule, active = well fitted curve in the direction sought with a large enough effect in the repeat runs; inconclusive = weak or mixed curves; inactive = no such curve, though single readings can be large; an effect the other way counts as inactive or inconclusive.
# What was measured:
# [1] = qHTS assay for small molecule agonists of the p53 signaling pathway (AID 651631; calls by dose curve; note: nearly all actives have a fitted effect of over 15% in size; note: potency is the fitted concentration of half-maximal effect)
# In short: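 p53RE-bla HCT-116 cells; compounds 16 h, 37 °C; LiveBLAzer B/G FRET substrate 2 h RT; fluorescence intensity read-out, qHTS format.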
# [2] = qHTS assay for small molecules that induce genotoxicity in human embryonic kidney cells expressing luciferase-tagged ATAD5 (AID 651632); note: nearly all actives have a fitted effect of over 15% in size
# In short: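 Luminescent reporter readout, HEK293T ATAD5-luc line: 16 hr drug exposure (37C, 5% CO2) followed by Amplite, 30 min RT.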
# [3] = qHTS assay for small molecule agonists of the p53 signaling pathway - cell viability (AID 651633; calls by dose curve; note: nearly all actives have a fitted effect of over 30% in size; note: potency is the fitted concentration of half-maximal effect)
# In short: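 p53RE-bla cells, seeded at 4,000 per well and rested 5 h at 37 C/5% CO2, received compounds in DMSO for 16 h at 37 C. CellTiter-Glo was then added, and luminescence was read after 30 min at room temperature to gauge cytotoxicity.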
# [4] = qHTS assay for small molecules that induce genotoxicity in human embryonic kidney cells expressing luciferase-tagged ATAD5 - cell viability (AID 651634; calls by dose curve; note: nearly all actives have a fitted effect of over 25% in size)
# In short: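 Viability read: CellTiter-Fluor fluorescence, 30 min at 37C. Cells: HEK293T, luciferase-tagged ATAD5. Exposure: 15.5 hr, 37C, 5% CO2, compound or DMSO vehicle.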
# [5] = qHTS assay for small molecule disruptors of the mitochondrial membrane potential - cell viability (AID 720634; calls by dose curve;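 note: human HepG2 liver cancer cells; series mostly up to about 83 µM; nearly all actives have a fitted effect of over 20% in size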)
# In short: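 HepG2, 1 hr compound, 37 C. ATP luminescence via CellTiter-Glo, 30 min RT, same well as m-MPI.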
# [6] = qHTS assay for small molecule disruptors of the mitochondrial membrane potential (AID 720635); note: potency is the fitted concentration of half-maximal effect
# In short: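 HepG2 cells (2,000/well) attached overnight at 37C, then took compound for 1 hr at 37C, 5% CO2. Mito-MPS dye was added for 30 min; fluorescence was read at 490/535 nm (monomers) and 540/590 nm (aggregates).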
# [7] = qHTS assay to test for compound auto fluorescence at 590 nm (red) in HepG2 cells (AID 720674)
# In short: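 Intrinsic compound fluorescence in the red window (Ex/Em 540/590 nm) is measured in attached HepG2 cells exposed for 1 hr, DMSO vehicle as baseline, benchmarked to Rose Bengal sodium.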
# [8] = qHTS assay to test for compound auto fluorescence at 535 nm (green) in HepG2 cells (AID 720675)
# [9] = qHTS assay to test for compound auto fluorescence at 590 nm (red) in HEK293 cells (AID 720679)
# In short: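 Plates of HEK293 cells (10% dialyzed FBS) are treated with 23 nL compound or DMSO vehicle after a 4-5 hr attachment period, incubated overnight at 37C, and read for red fluorescence at 540/590nm.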
# [10] = qHTS assay to test for compound auto fluorescence at 460 nm (blue) in HEK293 cells (AID 720678)
# In short: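 After cell attachment (4-5 hr, 37C), compounds were pinned onto HEK293 monolayers in 10% dialyzed FBS medium. The blue channel (405/460 nm) was read following overnight culture. Equivalency was calculated against triamterene.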
Structure (SMILES),Potency [1],Potency [2],Potency [3],Potency [4],Potency [5],Potency [6],outcome [7],outcome [8],outcome [9],Potency [10],"fluorescence, relative to Rose Bengal [7]","fluorescence, % of fluorescein control [8]","fluorescence, % of fluorescent control [9]","fluorescence, % of triamterene [10]"
CCO[Si](C)(OCC)OCC,inactive,inactive,inactive,inactive,inactive,inactive,inactive,inactive,inactive,,,,,
OCCN1C[C@H](O)[C@@H](O)[C@H](O)[C@H]1CO,inactive,inactive,inactive,inactive,inactive,inactive,inactive,inactive,inactive,,,,,
CC(C)c1cccc(O)c1,inactive,inactive,inactive,inactive,inactive,64.4 µM (active),inactive,inactive,inactive,inactive,,,,
CC(C)N1C(=O)c2ccccc2C1=O,inactive,inactive,inactive,inactive,inactive,inactive,inactive,inactive,inactive,,,,,
C#CC(C)(O)CC(C)C (stereo not drawn),inactive,inactive,inactive,inactive,inactive,inactive,inactive,inactive,inactive,,,,,
O=C1C(CCS(=O)c2ccccc2)C(=O)N(c2ccccc2)N1c1ccccc1 (stereo not drawn),inactive,inactive,inactive,inactive,inactive,inactive,,,,,-0.0311% [at 18.6 µM],-0.114% [at 18.6 µM],0.179% [at 18.6 µM],
CC(C)[N+](C)(C)CC(O)COc1cccc2ccccc12 (stereo not drawn),inactive,inactive,inactive,inactive,inactive,inactive,inactive,inactive,inactive,inactive,,,,
C=CCn1c(=O)n([C@@H]2O[C@H](CO)[C@@H](O)[C@H]2O)c2nc(N)[nH]c(=O)c21,inactive,inactive,inactive,inactive,inactive,inactive,inactive,inactive,inactive,,,,,
O=S(=O)(O)c1ccccc1O,inactive,inactive,inactive,inactive,inactive,inactive,inactive,inactive,inactive,inactive,,,,
O=C(O)/C=C/c1ccc(/C=C/C(=O)O)cc1,inactive,inactive,inactive,inactive,inactive,inactive,inactive,inactive,inactive,inactive,,,,
CCCCCCC(CCCCCCCCCCC(=O)OCC(COC(C)=O)OC(C)=O)OC(C)=O (stereo not drawn),inactive,inactive,inactive,inactive,inactive,inactive,inactive,inactive,inactive,inactive,,,,
O=[N+]([O-])c1ccc(CCO)cc1,inactive,inactive,inactive,inactive,inactive,,inactive,inactive,inactive,inactive,,,,
Nc1nc2c(ncn2CCC(CO)CO)c(=O)[nH]1,inactive,inactive,inactive,inactive,inactive,inactive,inactive,inactive,inactive,,,,,
COC(C(=O)O)c1ccccc1 (stereo not drawn),inactive,inactive,inactive,inactive,inactive,inactive,inactive,inactive,inactive,,,,,
CCCCCCCCCCCCCCCCCCOCC(O)CO (stereo not drawn),inactive,inactive,inactive,inactive,inactive,inactive,inactive,inactive,inactive,inactive,,,,
NC1CCN(c2cccc(Cl)n2)CC1,inactive,inactive,inactive,inactive,inactive,inactive,inactive,inactive,inactive,,,,,
CCCCCCCCCCC1CO1 (stereo not drawn),inactive,inactive,inactive,inactive,inactive,,inactive,inactive,inactive,inactive,,,,
COC(=O)CCCC(=O)O,inactive,inactive,inactive,inactive,inactive,,inactive,inactive,inactive,inactive,,,,
O=C(O)/C=C/c1ccc(Cn2ccnc2)cc1,inactive,inactive,inactive,inactive,inactive,,,,,,0.61% [at 18.6 µM],0.0058% [at 18.6 µM],-0.336% [at 18.6 µM],-0.0046% [at 18.6 µM]
Cc1cc(C)c(NC(=O)CN(CC(=O)O)CC(=O)O)c(C)c1Br,inactive,inactive,inactive,inactive,inactive,inactive,inactive,inactive,inactive,inactive,,,,
CO[Si](CCCNCCC[Si](OC)(OC)OC)(OC)OC,inactive,inactive,inactive,inactive,inactive,inactive,inactive,inactive,inactive,,,,,
CCCc1ccc(N)cc1,inactive,inactive,inactive,inactive,inactive,inactive,inactive,inactive,inactive,,,,,
C=CCOc1nc(OCC=C)nc(OCC=C)n1,inactive,inactive,inactive,inactive,inactive,inactive,inactive,inactive,inactive,,,,,
COCc1ccc(COC)cc1,inactive,inactive,inactive,inactive,inactive,inactive,inactive,inactive,inactive,inactive,,,,
O=C(O)CCNC(=O)c1ccc(N=Nc2ccc(O)c(C(=O)O)c2)cc1,inactive,inactive,inactive,inactive,inactive,,inactive,inactive,inactive,inactive,,,,

Structure (SMILES),Potency [1],Potency [2],Potency [3],Potency [4],Potency [5],Potency [6],outcome [7],outcome [8],outcome [9],Potency [10],"fluorescence, relative to Rose Bengal [7]","fluorescence, % of fluorescein control [8]","fluorescence, % of fluorescent control [9]","fluorescence, % of triamterene [10]"
Cc1ncc(CSSCc2cnc(C)c(O)c2CO)c(CO)c1O,inactive,inactive,inactive,inactive,inactive,,inactive,inactive,inactive,inactive,,,,
NS(=O)(=O)c1cc2c(cc1Cl)NC(CSCc1ccccc1)=NS2(=O)=O,inactive,inactive,inactive,inactive,inactive,,,,,,-0.338% [at 18.6 µM],0.0219% [at 18.6 µM],-0.0194% [at 18.6 µM],-0.0281% [at 18.6 µM]
CCCCc1ccc(N)cc1,inactive,inactive,inactive,inactive,inactive,,inactive,inactive,inactive,inactive,,,,
CCC(=O)c1cccc(Cl)c1,inactive,inactive,inactive,inactive,inactive,,inactive,inactive,inactive,inactive,,,,
CC(C)COC(=O)c1ccccc1O,inactive,inactive,inactive,inactive,inactive,,inactive,inactive,inactive,inactive,,,,
NS(=O)(=O)c1cc2c(cc1C(F)(F)F)NC(Cc1ccccc1)NS2(=O)=O (stereo not drawn),inactive,inactive,inactive,inactive,inactive,,,,,,0.0251% [at 18.6 µM],-0.0381% [at 18.6 µM],0.307% [at 18.6 µM],0.0799% [at 18.6 µM]
COC(=O)CCCCCCCCC(=O)OC,inactive,inactive,inactive,inactive,inactive,,inactive,inactive,inactive,inactive,,,,
C=C(C)C(=O)OCCC(C)OC(=O)C(=C)C (stereo not drawn),inactive,inactive,inactive,inactive,inactive,,inactive,inactive,inactive,inactive,,,,
CCn1cc(C(=O)O)c(=O)c2cc(F)c(N3CCN(C)CC3)cc21,inactive,inactive,inactive,inactive,inactive,,inactive,inactive,inactive,inactive,,,,
C[C@H](O)C(=O)Nc1c(I)c(C(=O)NC(CO)CO)c(I)c(C(=O)NC(CO)CO)c1I,inactive,inactive,inactive,inactive,inactive,,,,,,0.0368% [at 18.6 µM],0.0325% [at 18.6 µM],0.0561% [at 18.6 µM],-0.0154% [at 18.6 µM]
CC(C)(O)c1ccccc1,inactive,inactive,inactive,inactive,inactive,,inactive,inactive,inactive,inactive,,,,
Fc1ccccc1-c1ccccc1,inactive,inactive,inactive,inactive,inactive,,inactive,inactive,inactive,inactive,,,,
COc1cc(O)cc(O)c1,inactive,inactive,inactive,inactive,inactive,,inactive,inactive,inactive,inactive,,,,
CCCCc1ccc2cccc(S(=O)(=O)O)c2c1,inactive,inactive,inactive,inactive,inactive,,inactive,inactive,inactive,inactive,,,,
CO[Si](OC)(OC)OC,inactive,inactive,inactive,inactive,inactive,,inactive,inactive,inactive,inactive,,,,
CCCC(C)CO (stereo not drawn),inactive,inactive,inactive,inactive,inactive,,inactive,inactive,inactive,inactive,,,,
[O-][N+](=Nc1ccccc1)c1ccccc1,inactive,inactive,inactive,inactive,inactive,,inactive,inactive,inactive,inactive,,,,
C[C@H]1O[C@@H](n2cc(F)c(=O)[nH]c2=O)[C@H](O)[C@@H]1O,21.1 µM (active),inactive,8.41 µM (active),inactive,inactive,,inactive,inactive,inactive,inactive,,,,
CCCC(C)C(=O)O (stereo not drawn),inactive,inactive,inactive,inactive,inactive,,inactive,inactive,inactive,inactive,,,,
CCc1cc(S(=O)(=O)O)c2cc(C(C)C)cccc1-2,inactive,inactive,inactive,inactive,inactive,,inactive,inactive,inactive,inactive,,,,
Oc1cc(O)c2c(c1)O[C@H](c1ccc(O)c(O)c1)[C@H](O)C2,inactive,inactive,inactive,inactive,inactive,,inactive,inactive,inactive,inactive,,,,
COc1cc(CCC(C)=O)ccc1O,inactive,inactive,inactive,inactive,inactive,,inactive,inactive,inactive,inactive,,,,
CC(C=O)Cc1ccc(C(C)C)cc1 (stereo not drawn),inactive,inactive,inactive,inactive,inactive,,inactive,inactive,inactive,inactive,,,,
CC/C=C\CCCCO,inactive,inactive,inactive,inactive,inactive,,inactive,inactive,inactive,inactive,,,,
CC(=O)OC(C)(C)C,inactive,inactive,inactive,inactive,inactive,,inactive,inactive,inactive,inactive,,,,
